Data on 68 molecules can be found in PubChem BioAssay AID488969 (Vanderbilt High Throughput Screening Facility, 2010).

Whole data set: some 110,000 compounds, median “z-score” near -0.1, cut for the highest 2% near 2. The sample as a whole holds a higher share of the highest values than the screen did. Active and inactive are the calls of the source.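 The calls were made as follows: active = z-score in the third read window above 3 or below -3; inactive = the rest.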

Chain of Metabotropic glutamate receptor 8 (Rattus norvegicus) (P70579 whole entry, looked up): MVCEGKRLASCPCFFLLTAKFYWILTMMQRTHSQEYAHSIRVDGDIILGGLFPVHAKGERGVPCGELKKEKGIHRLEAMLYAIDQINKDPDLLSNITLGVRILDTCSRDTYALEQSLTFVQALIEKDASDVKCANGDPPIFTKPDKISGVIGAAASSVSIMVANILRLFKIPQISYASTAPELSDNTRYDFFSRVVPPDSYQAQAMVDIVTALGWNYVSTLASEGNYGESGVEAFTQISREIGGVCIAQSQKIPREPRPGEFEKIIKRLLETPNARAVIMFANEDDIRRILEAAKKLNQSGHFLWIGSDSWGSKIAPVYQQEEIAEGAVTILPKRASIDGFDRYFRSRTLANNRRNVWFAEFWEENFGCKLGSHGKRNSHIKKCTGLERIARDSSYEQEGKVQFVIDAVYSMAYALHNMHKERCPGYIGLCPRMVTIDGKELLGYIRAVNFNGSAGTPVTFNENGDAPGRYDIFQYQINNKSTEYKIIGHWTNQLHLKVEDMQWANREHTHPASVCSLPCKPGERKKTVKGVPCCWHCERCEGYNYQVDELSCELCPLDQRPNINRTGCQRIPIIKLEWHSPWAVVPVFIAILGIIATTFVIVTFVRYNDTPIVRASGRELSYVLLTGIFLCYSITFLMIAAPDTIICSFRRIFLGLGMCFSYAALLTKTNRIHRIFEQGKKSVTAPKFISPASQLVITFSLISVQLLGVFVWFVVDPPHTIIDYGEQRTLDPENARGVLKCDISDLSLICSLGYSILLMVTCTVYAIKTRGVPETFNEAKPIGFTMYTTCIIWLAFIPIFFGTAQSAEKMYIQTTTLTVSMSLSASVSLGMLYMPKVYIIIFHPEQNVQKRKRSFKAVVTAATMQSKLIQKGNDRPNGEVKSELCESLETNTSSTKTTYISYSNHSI

The assay addresses Metabotropic glutamate receptor 8 (Rattus norvegicus) (UniProt P70579). Description: mGluR8 Gi/Go-coupled signaling modulation – cell-based, rat, thallium flux, HTS, primary screen (AID 488969). The following applies: HEK293 rat mGluR8, GIRK (G protein-gated inwardly rectifying potassium channel) thallium flux, FluoZin2; at 10 µM; stronger effect = higher value; submaximal glutamate (EC20) added with thallium.
For `Cc1nn(-c2ccccc2)c2[nH]c(=O)c(CNCc3ccc4c(c3)OCO4)cc12`, the z-score was -0.638.

`COc1ccc(C(=O)/C=C/c2cn(CN3CCN(C)CC3)c3ccccc23)cc1` showed a z-score of -0.629. In the case of `CC(C)CC(=O)NC(=S)NCCc1ccccc1`, the z-score was 0.38. Next, `Cc1cc(-c2n[nH]c(=S)n2Cc2ccccc2)cs1`: 0.453; `O=C(CSc1ccc2nnc(-c3ccc(Cl)cc3)n2n1)N1CCCc2ccccc21`: 0.00121.

With `O=c1c2ccccc2[nH]c(=S)n1C1CCCCC1`, the z-score is 12.5 (active).

Turning to `CCOc1ccc(Cl)cc1/C=N/O`, the z-score is -0.395. The same measure for `Cc1ccc(C(C(=O)NCC2CCCO2)N(Cc2ccccc2F)C(=O)Cn2nnc(-c3cccs3)n2)cc1` (stereo not drawn): -0.157; for `O=C(CCn1c(=S)[nH]c2ccccc2c1=O)N1CCOCC1`: 0.695. The same measure for `O=C(COC(=O)Cc1ccc(Cl)cc1Cl)NCCC1=CCCCC1`: -1.17; for `Cc1ccc(/C=N/c2sc3c(c2C#N)CCCCC3)o1`: -0.0448.

Regarding `COc1ccc(NC(=O)c2cccs2)cc1`, the z-score is 0.303. In the case of `O=C(NCc1cccs1)c1nc2c(nnn2Cc2ccc(F)cc2)c(=O)[nH]1`, the z-score was -1. The same measure for `COc1cc(/C=C2\SC(=S)N(Nc3ncc(C(F)(F)F)cc3Cl)C2=O)ccc1O`: 1.29; for `CCn1cc(CNC(=O)CCc2ccc(OC)cc2)cn1`: 0.0492. Next, `O=S(=O)(c1ccc(N2CCC(c3ccc(Cl)cc3)=N2)cc1)N(CCO)CCO`: -0.748; `Cc1cccc(NC(=O)COc2ccc(Br)cc2)n1`: -0.0989. The same measure for `C=C(C)CNC(=S)Nc1sc2c(c1C(=O)OCC)CC(C)(C)OC2`: 0.296; for `CC1(C)CC(=O)c2sc(NC(=O)CN3C(=O)CCC3=O)nc2C1`: 2.59; for `O=C(Nc1cccnc1)c1cccs1`: -0.52.

In turn, `Cc1nc2sccn2c(=O)c1Br` showed a z-score of 0.0767. The same measure for `CCCCCOc1ccc(C(=O)C(c2ccccc2)N2CCOCC2)cc1` (stereo not drawn): 0.204; for `Cc1nc2ccccn2c1C(=O)N/N=C/c1ccc2c(c1)OCO2`: 0.65; for `COc1ccc(/C=N/Nc2cc(C)nc(NS(=O)(=O)c3ccc(C)cc3)n2)cc1`: -0.501. Turning to `Cc1c(NC(=O)CSc2ncn[nH]2)c(=O)n(-c2ccccc2)n1C`, the z-score was 0.565. The same measure for `Cc1[nH]n(-c2ccccc2)c(=O)c1/C=N/c1ccccn1`: 2.61; for `CCn1cc(S(=O)(=O)CC(=O)Nc2ccc(C)cc2)c2ccccc21`: -0.393; for `O=C(Cn1c(=O)oc2ccccc21)Nc1nnc(N2CCCCCC2)s1`: -0.181. As for `O=C(NNC(=O)c1sccc1-n1cccc1)c1ccccc1`, the z-score is 0.869. Next, `COc1cccc(N2CCN(c3c4c(nc5ncnn35)CCC4)CC2)c1`: 5.19 (active); `CSc1ccccc1NC(=O)Nc1ccc(F)c(Cl)c1`: -0.197; `CN(C)c1cccc(N=C2C=C(N3CCOCC3)CC(C)(C)C2)c1`: 2.3.

Molecule `C=CCNC(=S)N1CCN(c2ccc([N+](=O)[O-])cc2)CC1` came in with a z-score of 2.09. Next, `O=C(CCc1ccc(S(=O)(=O)N2CCOCC2)cc1)N1CCCC1`: 2.62. Turning to `COCCNC(=O)c1cc(-c2ccc3c(c2)OCO3)on1`, the z-score was 0.152. Next, `C=C(C)C1CC=C(C)/C(=N/NC(=O)CNc2ccc(OCC)cc2)C1` (stereo not drawn): 1.99; `COc1ccc(Cn2c(O)cc(=O)[nH]c2=O)cc1`: 0.277; `O=C(CN1C(=O)COc2ccccc21)NCCCN1CCc2ccccc2C1`: 0.383. Next, `CN(CCc1ccccn1)S(=O)(=O)c1ccccc1F`: 0.185; `COc1cc(NC(=O)c2ccco2)c(OC)cc1NC(=O)CSc1nnc(-c2cccs2)n1C`: -1.07; `CN(C)CCN1C(=O)c2oc3ccccc3c(=O)c2C1c1ccc(F)cc1` (stereo not drawn): 1.86.

Consider `Clc1cccc2c1Sc1ccccc1CC2N1CCNCC1` (stereo not drawn), for which the z-score was 0.386. `CCc1nc(C)cn1S(=O)(=O)c1cc(Cl)c(OC)cc1Cl`: the z-score amounted to 2.99. In the case of `Cc1cc(C(=O)N/N=C2\CCCC(C)C2)n[nH]1` (stereo not drawn), the z-score is -0.208. Next, `COC(=O)CC1COc2ccccc2N1C(=O)c1ccc(C(C)(C)C)cc1` (stereo not drawn): -0.191; `CCOc1ccc(Cl)cc1CNCCNCC(C)O` (stereo not drawn): 2.17; `COc1ccc(C2C(C(N)=O)=C(C)Nc3nc(-c4ccccc4OC)nn32)cc1OC` (stereo not drawn): 0.317. Next, `CC(Sc1ccc(Cl)cc1)C(=O)Nc1ccc(S(=O)(=O)N2CCOCC2)cc1` (stereo not drawn): 0.967; `COc1ccc(Nc2cc(C(=O)NCc3ccco3)c3ccccc3n2)cc1`: -0.00632. Next, `CCN(CC)c1ccc(NC(=O)CN2CCN(S(=O)(=O)c3cc(Cl)ccc3OC)CC2)cc1`: -0.269; `C=CCNC(=O)C1CC(=O)N(c2ccc(OCC(=O)Nc3ccccc3)cc2)C1` (stereo not drawn): 4.85 (active); `CC/C(C)=N/NC(=S)NCc1ccco1`: 0.0671. In the case of `O=C(CSc1nnnn1-c1ccccc1)N1CCCc2ccccc21`, the z-score was -0.861.

On to `O=c1c2ccc(Cl)cc2nc(-c2cccc(C(F)(F)F)c2)n1O`, for which the z-score is 10.9 (active). Next, `Cc1ccc(C(=O)NC2(C(F)(F)F)N=C3SCCN3C2=O)cc1` (stereo not drawn): 2.91; `COc1ccc(C(C(=O)NC(C)(C)C)N(C(=O)CNC(=O)c2cccs2)c2ccc(C(C)C)cc2)cc1OC` (stereo not drawn): -0.16; `CCOc1ccc(NC(=S)Nc2ccc(C)c([N+](=O)[O-])c2)cc1`: 0.652.

As for `COC(=O)C1=NN(C(=O)c2ccccc2)C(C)(O)C1` (stereo not drawn), the z-score is 0.19.

Regarding `O=C(/C=C/c1ccc2c(c1)OCCCO2)c1ccccc1O`, the z-score is 0.562.

Turning to `CC(C(=O)Nc1sc2c(c1C(=O)NCC1CCCO1)CCC2)N1C(=O)c2ccccc2C1=O` (stereo not drawn), the z-score was -1. The same measure for `CC(/C=N/n1c(C2CCCCC2)n[nH]c1=S)=C\c1ccccc1`: 2.13; for `CC1CCN(c2oc(-c3cccc4ccccc34)nc2C#N)CC1`: 0.305; for `CCCN1C2=C(C(=O)CCC2)C(c2ccc(F)cc2)C2=C1c1ccccc1C2=O` (stereo not drawn): -0.266.

`O=C1OCCC1Sc1nnc(-c2ccc(Cl)cc2)n1Cc1ccccc1` (stereo not drawn): the z-score is -0.478. The same measure for `COc1ccc(/C=N/NC(=O)c2nc(-c3ccccc3)cc(-c3ccccc3)n2)cc1OC`: 0.42; for `COc1ccc(-c2oc3ncnc(NCCN4CCOCC4)c3c2-c2ccc(OC)cc2)cc1`: -0.338; for `Cc1ccccc1C(=NCCCN(C)C)c1ccccc1C`: 0.825. Next, `CCOc1ccc(C(=O)/C=C/c2ccccc2C(F)(F)F)cc1`: -0.354.
